Laboratory results reported in PubChem BioAssay (Tox21).
Records with an inconclusive call do not appear. The source made the active and inactive calls. Unless noted, calls follow the shape of the dose curve; as a rule, active = well fitted curve in the direction sought with a large enough effect in the repeat runs; inconclusive = weak or mixed curves; inactive = no such curve, though single readings can be large; an effect the other way counts as inactive or inconclusive.

What was measured:
[1] = qHTS assay to identify small molecule antagonists of the glucocorticoid receptor (GR) signaling pathway - cell viability counter screen (AID 720693); also: nearly all actives have a fitted effect of over 55% in size
[2] = qHTS assay for identifying genotoxic compounds that show differential cytotoxicity against isogenic chicken DT40 cell lines with known DNA damage response pathways - wild type cell line (AID 743012); also: nearly all actives have a fitted effect of over 60% in size; also: potency is read from the fitted curve at half-maximal effect
Outline: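 Cytotoxicity in repair-proficient parental chicken DT40 cells serves as the comparator for Rad54/Ku70- and Rev3-deficient lines. Cells were exposed to compounds for 40 h at 37 C/5% CO2, and ATP-based luminescence (CellTiter-Glo) measured viability.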

[3] = qHTS assay for identifying genotoxic compounds that show differential cytotoxicity against isogenic chicken DT40 cell lines with known DNA damage response pathways - Rad54/Ku70 mutant cell line (AID 743015); also: nearly all actives have a fitted effect of over 60% in size; also: potency is read from the fitted curve at half-maximal effect
[4] = qHTS assay to identify small molecule antagonists of the androgen receptor (AR) signaling pathway - cell viability counter screen (AID 743033; also: nearly all actives have a fitted effect of over 45% in size)
[5] = qHTS assay to identify small molecule antagonists of the androgen receptor (AR) signaling pathway using the MDA cell line - cell viability counter screen (AID 743041; also: nearly all actives have a fitted effect of over 45% in size)
Outline: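 Viability read by CellTiter-Fluor fluorescence in the same wells as the antagonist screen, added after 15.5 h of a 16 h, 37C exposure. Human breast carcinoma MDA-kb2 AR-luc cells, compounds co-dosed with agonist R1881.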

[6] = qHTS assay to identify small molecule antagonists of the thyroid receptor (TR) signaling pathway - cell viability counter screen (AID 743064); also: nearly all actives have a fitted effect of over 50% in size
Outline: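 GH3.TRE-Luc rat pituitary cells carrying a TRE-luciferase reporter were treated with compound plus 1 nM T3 (final) for 23.5 h at 37 °C. Viability was then read in the same wells by CellTiter-Fluor fluorescence after a further 30 min.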

[7] = biological target: Androgen receptor (Homo sapiens) (UniProt P10275); assay: qHTS assay to identify small molecule antagonists of the androgen receptor (AR) signaling pathway (AID 743035; active = well fitted inhibition curve with a large enough effect in the signal ratio in the repeat runs, not every such curve was filed as active; the % refers to the signal ratio)
Androgen receptor (Homo sapiens), sequence (P10275 whole entry, looked up): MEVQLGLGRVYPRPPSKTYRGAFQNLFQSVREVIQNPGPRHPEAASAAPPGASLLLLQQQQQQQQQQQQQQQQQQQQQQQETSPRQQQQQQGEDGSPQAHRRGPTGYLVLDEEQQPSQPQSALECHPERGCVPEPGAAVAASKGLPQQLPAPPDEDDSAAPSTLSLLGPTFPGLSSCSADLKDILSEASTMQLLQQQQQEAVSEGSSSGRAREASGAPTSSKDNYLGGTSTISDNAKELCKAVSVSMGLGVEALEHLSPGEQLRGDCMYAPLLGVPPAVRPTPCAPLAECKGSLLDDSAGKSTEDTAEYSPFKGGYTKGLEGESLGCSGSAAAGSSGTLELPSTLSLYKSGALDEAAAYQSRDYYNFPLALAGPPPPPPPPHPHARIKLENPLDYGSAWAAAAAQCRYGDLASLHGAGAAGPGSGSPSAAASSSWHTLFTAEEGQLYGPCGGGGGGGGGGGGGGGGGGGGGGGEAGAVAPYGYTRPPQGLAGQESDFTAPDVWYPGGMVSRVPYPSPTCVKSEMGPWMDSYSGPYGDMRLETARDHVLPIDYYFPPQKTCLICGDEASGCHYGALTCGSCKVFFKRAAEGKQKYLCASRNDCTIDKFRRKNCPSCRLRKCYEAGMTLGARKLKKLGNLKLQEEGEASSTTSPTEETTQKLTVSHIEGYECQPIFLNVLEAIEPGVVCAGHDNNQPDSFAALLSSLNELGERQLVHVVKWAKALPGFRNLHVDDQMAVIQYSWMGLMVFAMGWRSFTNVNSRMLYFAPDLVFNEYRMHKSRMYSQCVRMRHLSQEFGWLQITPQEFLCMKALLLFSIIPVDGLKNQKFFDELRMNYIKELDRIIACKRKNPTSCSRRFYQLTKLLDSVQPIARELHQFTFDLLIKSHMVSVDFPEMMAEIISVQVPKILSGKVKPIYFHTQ
Outline: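 Steps: seed AR-UAS-bla GripTite HEK293 cells, incubate 4 h at 37C; pin in test compound, then add agonist R1881; incubate 16 h at 37C; add LiveBLAzer B/G FRET substrate, 2 h at room temperature; read fluorescence.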

[8] = biological target: Androgen receptor (Homo sapiens) (UniProt P10275); assay: qHTS assay to identify small molecule agonists of the androgen receptor (AR) signaling pathway using the MDA cell line (AID 743040; also: nearly all actives have a fitted effect of over 20% in size)
Outline: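 Luciferase agonist assay: 16 h compound exposure at 37C without CO2 in MDA-kb2 AR-luc cells, whose MMTV promoter responds to both AR and GR. Luminescence measured after 30 min room-temperature incubation with ONE-Glo.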

[9] = qHTS assay for identifying genotoxic compounds that show differential cytotoxicity against isogenic chicken DT40 cell lines with known DNA damage response pathways - Rev3 mutant cell line (AID 743014); also: nearly all actives have a fitted effect of over 55% in size; also: potency is read from the fitted curve at half-maximal effect

Measured: Potency

CC(=O)c1ccc2ccccc2c1
not listed: [7] | [8] | [9]
inactive: all other assays above

[Ca+2]
not listed: [7] | [8] | [9]
inactive: all other assays above

CC(C)NNC(=O)c1ccncc1
not listed: [5] | [9]
inactive: all other assays above

CCN(CC#N)c1cccc(C)c1
not listed: [4] | [7] | [8]
inactive: all other assays above

CC[N+](CC)(CC(=O)Nc1c(C)cccc1C)Cc1ccccc1 (tested in a mixture with another compound)
active: [9] 16 µM
inactive: [1] | [3] | [4] | [5] | [6]

Cc1ccc(C(=O)Nc2ccc(S(=O)(=O)O)c3cc(S(=O)(=O)O)cc(S(=O)(=O)O)c23)cc1NC(=O)c1cccc(NC(=O)Nc2cccc(C(=O)Nc3cc(C(=O)Nc4ccc(S(=O)(=O)O)c5cc(S(=O)(=O)O)cc(S(=O)(=O)O)c45)ccc3C)c2)c1
not listed: [3] | [7] | [8]
inactive: all other assays above

C=COCC1CCC(COC=C)CC1 (stereo unspecified)
inactive: [1] | [2] | [4] | [5] | [6]

CN1C(C)(C)CC(O)CC1(C)C
not listed: [7] | [8] | [9]
inactive: all other assays above

CN1CCC(=C2c3ccccc3CCc3cccnc32)CC1
inactive: [1] | [9] | [3] | [4] | [5]

CCOC(=O)c1ccccc1
inactive: [1] | [2] | [4] | [5] | [6]

COc1ccc2cc1Oc1cc3c(cc1OC)CC[N+](C)(C)[C@H]3Cc1ccc(cc1)Oc1c(OC)c(OC)cc3c1[C@@H](C2)[N+](C)(C)CC3
not listed: [7] | [8] | [9]
inactive: all other assays above

O=C(c1ccccc1)C1(O)CCCCC1
not listed: [3] | [7] | [8]
inactive: all other assays above

CC(=O)OCC(=O)[C@@]1(O)[C@H](C)C[C@H]2[C@@H]3CCC4=CC(=O)C=C[C@]4(C)[C@@]3(F)[C@@H](O)C[C@@]21C
not listed: [7] | [8] | [9]
inactive: all other assays above

C[C@H]1[C@H](NC(=O)/C(=N/OC(C)(C)C(=O)O)c2csc(N)n2)C(=O)N1S(=O)(=O)O (stereo in doubt)
inactive: [1] | [9] | [3] | [4] | [5]

CCCCCCCCCC[N+](C)(C)[O-]
active: [2] 24.3 µM | [9] 13.7 µM
not listed: [3]
inactive: all other assays above

CCOc1ccccc1OCC
not listed: [2] | [7] | [8]
inactive: all other assays above

COc1cc(C(=O)NCc2ccc(OCCN(C)C)cc2)cc(OC)c1OC
inactive: [1] | [2] | [3] | [5] | [6]

Cc1cccc(C)c1NC(=O)CC12CCCN1CCC2
not listed: [4] | [7] | [8]
inactive: all other assays above

O=S(=O)(O)c1cccc(S(=O)(=O)O)c1
not listed: [9]
inactive: all other assays above

Nc1ccncc1N
not listed: [7] | [8] | [9]
inactive: all other assays above

COc1cccc(OC)c1C(=O)N[C@@H]1C(=O)N2[C@@H]1SC(C)(C)[C@@H]2C(=O)O
inactive: [1] | [2] | [9] | [3] | [5]

O=C(CO)[C@@H](O)[C@H](O)[C@@H](O)CO
not listed: [2] | [7] | [8]
inactive: all other assays above

CN(C)CCCN(C)CCCN(C)C
not listed: [2] | [7] | [8]
inactive: all other assays above

O=C(O)c1cc(C(=O)O)cc(C(=O)O)c1
not listed: [2] | [7] | [8]
inactive: all other assays above

CCN1C=CN(C)C1C (stereo unspecified)
not listed: [2] | [7] | [8]
inactive: all other assays above

CC(=O)NC(=O)c1ccccc1O
not listed: [2] | [7] | [8]
inactive: all other assays above

O=C(CO)[C@@H](O)[C@H](O)[C@H](O)CO
not listed: [2] | [7] | [8]
inactive: all other assays above

CC[C@H]1OC(=O)[C@H](C)[C@@H](O[C@H]2C[C@@](C)(OC)[C@@H](O)[C@H](C)O2)[C@H](C)[C@@H](O[C@@H]2O[C@H](C)C[C@H](N(C)C)[C@H]2O)[C@](C)(OC)C[C@@H](C)C(=O)[C@H](C)[C@@H](O)[C@]1(C)O
not listed: [2] | [7] | [8]
inactive: all other assays above

CC(C#N)(CCC(=O)O)N=NC(C)(C#N)CCC(=O)O (stereo unspecified)
not listed: [2] | [7] | [8]
inactive: all other assays above

C=C(C)C(=O)OCC1CCCO1 (stereo unspecified)
not listed: [2] | [7] | [8]
inactive: all other assays above

CO[Si](C)(OC)c1ccccc1
not listed: [2] | [7] | [8]
inactive: all other assays above

CC(C)(N)C#N
not listed: [2] | [7] | [8]
inactive: all other assays above

CNCCO
not listed: [2] | [7] | [8]
inactive: all other assays above

CCCCCC(=O)OCCc1ccccc1
not listed: [2] | [7] | [8]
inactive: all other assays above

c1ccc(CCc2ccccc2)cc1
not listed: [2] | [7] | [8]
inactive: all other assays above

CCCc1ncc(C[n+]2ccccc2C)c(N)n1
not listed: [2] | [7] | [8]
inactive: all other assays above

CCCCCCCCCCOc1cc2c(=O)c(C(=O)OCC)c[nH]c2cc1OCC
not listed: [2] | [7] | [8]
inactive: all other assays above

CCCCc1nc(Cl)c(CO)n1Cc1ccc(-c2ccccc2-c2nn[nH]n2)cc1
inactive: [1] | [9] | [3] | [5]

CCC(C(=O)NC(=O)NC(C)=O)c1ccccc1 (stereo unspecified)
not listed: [2] | [7] | [8]
inactive: all other assays above

CCOC(=O)OC(C)OC1=C(C(=O)Nc2ccccn2)N(C)S(=O)(=O)c2ccccc21 (stereo unspecified)
inactive: [1] | [4] | [5] | [6]
active: [9] 1.5 µM | [3] 0.944 µM

C1CCC2(CCCCO2)OC1
not listed: [2] | [7] | [8]
inactive: all other assays above

CCCCN1C=CN(C)C1
not listed: [2] | [7] | [8]
inactive: all other assays above

CC(=O)Oc1cccc(C)c1
not listed: [2] | [7] | [8]
inactive: all other assays above

Cc1ccccc1N=C(N)N=C(N)N
not listed: [2] | [7] | [8]
inactive: all other assays above
